# Biological target: T1, NL_v2_PPR7 (Artificial Sequence)
# T1 chain: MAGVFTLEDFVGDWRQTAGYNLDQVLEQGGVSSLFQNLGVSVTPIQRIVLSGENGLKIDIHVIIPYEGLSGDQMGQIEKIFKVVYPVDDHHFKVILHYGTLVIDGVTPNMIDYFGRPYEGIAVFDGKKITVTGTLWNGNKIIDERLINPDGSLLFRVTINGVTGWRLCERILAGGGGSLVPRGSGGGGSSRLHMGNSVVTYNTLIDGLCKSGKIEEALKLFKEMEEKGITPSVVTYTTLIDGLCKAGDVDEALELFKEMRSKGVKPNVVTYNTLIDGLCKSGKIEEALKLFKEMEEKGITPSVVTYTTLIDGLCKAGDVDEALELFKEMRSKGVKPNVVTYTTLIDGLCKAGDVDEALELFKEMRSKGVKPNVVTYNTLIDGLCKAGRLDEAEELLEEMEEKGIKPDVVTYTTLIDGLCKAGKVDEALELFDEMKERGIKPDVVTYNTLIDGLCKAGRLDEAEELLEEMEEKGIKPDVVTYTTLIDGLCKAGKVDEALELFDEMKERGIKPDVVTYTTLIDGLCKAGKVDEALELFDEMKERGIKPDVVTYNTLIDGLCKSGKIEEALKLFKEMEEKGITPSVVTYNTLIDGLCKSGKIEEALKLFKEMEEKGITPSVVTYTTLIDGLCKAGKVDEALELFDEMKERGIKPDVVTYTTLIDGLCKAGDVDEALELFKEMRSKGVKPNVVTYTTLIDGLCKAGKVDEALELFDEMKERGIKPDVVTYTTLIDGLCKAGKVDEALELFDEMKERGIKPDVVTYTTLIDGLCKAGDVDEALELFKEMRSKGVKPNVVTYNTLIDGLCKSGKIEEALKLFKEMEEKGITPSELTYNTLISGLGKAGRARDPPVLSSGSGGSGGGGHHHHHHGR
# Experiment: RPB-ELISA
# Conditions: tags: N-terminal luciferase, C-terminal 6xHis; label: 5'-biotin; ssRNA
# Method: RNA probes consisting of a designed 30-base sequence containing 18 bases of the target sequence and modified by biotinylation at the 5′ end (RNA_1, RNA_2, RNA_3, RNA_4, and RNA_5, SEQ ID NOS: 61 to 65) were synthesized (Grainer). To a streptavidin-coated plate (Thermo fisher), the 5′-end biotinylated RNA probes were added, reaction was allowed at room temperature for 30 minutes, and the plate was washed with a lysis buffer (20 mM Tris-HCl, pH 7.6, 150 mM NaCl, 5 mM MgCl₂, 0.5% NP-40, 1 mM DTT, 0.1% BSA). For background measurement, wells to which RNA was not added, but 100 μL of the lysis buffer, 1 μL of 100 mM DTT, and 1 μL of 40 unit/4 RNase inhibitor (Takara, 2313A) were added were also prepared. Then, 200 μL of a blocking buffer (20 mM Tris-HCl, pH 7.6, 150 mM NaCl, 5 mM MgCl₂, 0.5% NP-40, 1 mM DTT, 1% BSA) was added, and the plate surface was blocked at room temperature for 30 minutes. Then, 100 μL of E. coli lysate containing luciferase-fused PPR protein having a luminescence level of 1.5×10⁸ LU/μL was added to each well, and the binding reaction was allowed at room temperature for 30 minutes. The well was washed 5 times with 200 μL of a washing buffer (20 mM Tris-HCl, pH 7.6, 150 mM NaCl, 5 mM MgCl₂, 0.5% NP-40, 1 mM DTT). […] The background (luminescence signal value obtained with adding the PPR protein and without adding RNA) was subtracted from the luminescences of the samples to which a solution containing each RNA and PPR protein was added, and the obtained values were used as the binding powers between the PPR protein and RNA.
# By using the v2 motif, PPR proteins for 23 kinds of target sequences (T_1 to T_3, and T_5 to T_24, SEQ ID NOS: […]) were prepared (NL_v2_PPR1 to 3, and NL_v2_PPR5 to 24, SEQ ID NOS: 56 to 58 and 70 to 88), and RPB-ELISA was used to analyze bindings of all the combinations. The experimental method was the same as that used in Example 3.
row,Sequence,binding signal
1,GGUGGUGAGGCCCUGGGC,21.4 log2 luminescence
2,GACUCAGGAAUCGGCUCU,20.5 log2 luminescence
3,GUCAGAGGGUUCUGGAUU,21.1 log2 luminescence
4,GGUUAGAGAUACAGUGUG,20.6 log2 luminescence
